These results are taken from PubChem BioAssay (EPA / NIEHS).

SMILES strings stand for the structures. Activity calls are given as the source filed them. Rule for the calls: active = hit-call score of the fitted dose curve at least 0.9, where 1 is the maximum; inactive = score below 0.9.

Chain of Cellular tumor antigen p53 (Homo sapiens) (P04637 whole entry, looked up): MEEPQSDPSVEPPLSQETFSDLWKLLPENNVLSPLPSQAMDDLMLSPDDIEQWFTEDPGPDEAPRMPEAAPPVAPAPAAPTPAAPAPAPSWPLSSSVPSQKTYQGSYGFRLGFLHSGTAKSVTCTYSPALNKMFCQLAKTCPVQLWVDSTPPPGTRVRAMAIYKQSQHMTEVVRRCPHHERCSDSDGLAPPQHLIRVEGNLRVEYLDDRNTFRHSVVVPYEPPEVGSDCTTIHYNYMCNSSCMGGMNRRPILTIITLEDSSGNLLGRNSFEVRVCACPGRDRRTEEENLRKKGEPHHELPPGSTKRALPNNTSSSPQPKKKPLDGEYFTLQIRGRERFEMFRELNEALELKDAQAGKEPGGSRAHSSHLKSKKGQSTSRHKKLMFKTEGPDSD

The test concerns the target Cellular tumor antigen p53 (Homo sapiens) (UniProt P04637). Description: ATG_p53_CIS: Attagene CIS-FACTORIAL HepG2 Assay for human p53 Transcription Factor (AID 2282994). The conditions noted are these: HepG2 p53 cis-element reporter, Attagene mRNA; actives raise or lower the signal. As to the method:
ATG_CIS is a cell-based, multiplexed-readout assay that uses HepG2, a human liver cell line, with measurements taken at 24 hours after chemical dosing in a 24-well plate.ATG_p53_CIS is one of 52 assay component(s) measured or calculated from the ATG_CIS assay. It is designed to make measurements of mRNA induction, a form of inducible reporter, as detected with fluorescence intensity signals by Reverse transcription polymerase chain reaction (RT-PCR) and Capillary electrophoresis technology.Data from the assay component ATG_p53_CIS was analyzed into 1 assay endpoint. This assay endpoint, ATG_p53_CIS, was analyzed with bidirectional fitting relative to DMSO as the negative control and baseline of activity. Using a type of inducible reporter, measures of mRNA for gain or loss-of-signal activity can be used to understand the reporter gene at the transcription factor-level as they relate to the gene TP53. Furthermore, this assay endpoint can be referred to as a primary readout, because this assay has produced multiple assay endpoints where this one serves a reporter gene function. To generalize the intended target to other relatable targets, this assay endpoint is annotated to the dna binding intended target family, where the subfamily is tumor suppressor.
Human liver HepG2 cells are transiently transfected with multiple reporter transcription units (MRTUs) in 6-well plates using FuGene 6 reagent (Roche; 3 ml FuGene/1 mg DNA). The MRTU constructs are regulated by a cis-regulating element (promoter). […] A major difference between the CIS and TRANS system is that in CIS activities of endogenous TFs are measured, whereas the TRANS assay evaluates changes in activities of exogenous, chimeric NR-Gal4 proteins. […] At the end of 24 hour incubation, total RNA was isolated using TriZol reagent (Invitrogen). The isolated RNA is then reverse-transcribed using oligo(dT) primer and Mo-MLV reverse transcriptase (Invitrogen) with DNAse I (Ambion) treatment for 30 min. The one-tenth of the produced cDNA was amplified by PCR using Taq DNA polymerase (Invitrogen) and two reporter sequence-specific primers. The PCR products were fluorescently labeled by primer extension with 6-arboxyfluorescein (6-FAM) 5'-labeled reporter sequence-specific primer (2 min at 95 C, 20 s at 68 C and 10 min at 72 C) and these products were digested with 5U of HpaI (New England Biolabs) for 2h at 37 C. The fragments were purified using Qiaquick PCR columns (Qiagen), analyzed on an ABI 3130xL genetic analyzer (Applied Biosystems) with peak positions identified by using a set of X-rhodamine (ROX)-labeled MapMarker1000 molecular weight standards (BioVentures). The raw capillary electrophoresis data was processed using Attagraph software (Attagene).
Take `O=C1C=CC(=O)N1c1ccc(Cc2ccc(N3C(=O)C=CC3=O)cc2)cc1`: the call was inactive.
`CCCCCCCCCc1ccc(OCCO)cc1`: the result was inactive.
For `Cc1cc(C)c(O)c(C(C)(C)C)c1` the value was “inactive”; for `C=CC(=O)OCC(F)(F)C(F)(F)C(F)(F)C(F)(F)C(F)(F)C(F)(F)C(F)(F)C(F)F`, “inactive”; for `Cc1ccc(O)c(-n2nc3ccccc3n2)c1`, “inactive”.
For `OCC(F)(F)C(F)(F)C(F)(F)CO` the value was “inactive”.
`OCCCCC(F)(F)C(F)(F)C(F)(F)C(F)(F)F`: the result was inactive.
As for `CC(C)=CCCC(C)O` (stereo not given), the result was inactive.
For `CN(C(=O)C(F)(F)C(F)(F)C(F)(F)F)[Si](C)(C)C` the value was “inactive”.
On to `O=C1OC(=O)c2ccc3c4c(ccc1c24)C(=O)OC3=O`, for which the outcome was inactive.
For `CCOCN(C(=O)CS(=O)(=O)O)c1c(C)cccc1CC` the value was “inactive”.
For `C=CC(=O)OCCC(F)(F)C(F)(F)C(F)(F)C(F)(F)F` the value was “inactive”.
Turning to `CCc1cccc(C)c1N(C(=O)C(=O)O)C(C)COC` (stereo not given), the outcome was inactive.
For `CO[Si](C)(CCC(F)(F)C(F)(F)C(F)(F)C(F)(F)C(F)(F)C(F)(F)F)OC` the value was “inactive”; for `Oc1ccc(C2(c3ccc(O)c(C4CCCCC4)c3)CCCCC2)cc1C1CCCCC1`, “inactive”; for `CCCCCCCC/C=C\CCCCCCCC(=O)OCC(O)CO` (stereo not given), “inactive”.
For `OCC(F)(F)C(F)(F)C(F)(F)C(F)(F)C(F)(F)C(F)(F)CO` the value was “inactive”.
For `CN1CN(C)CN(C)C1` the value was “inactive”; for `OCCC(O)CO` (stereo not given), “inactive”.
Regarding `CCN(CC)c1ccc(N=Nc2ccccc2)cc1`, the outcome was inactive.
For `COC(=O)c1ccc(C=O)cc1` the value was “inactive”; for `CC1CCCCC1`, “inactive”; for `NS(=O)(=O)C(F)(F)C(F)(F)C(F)(F)C(F)(F)C(F)(F)C(F)(F)F`, “inactive”.
`O=C1C=CC(=O)N1c1ccccc1`: the call was inactive.
To `O=c1[nH]cccc1O` belongs “inactive”.
For `O=S(=O)(O)CCC(F)(F)C(F)(F)C(F)(F)C(F)(F)C(F)(F)C(F)(F)C(F)(F)C(F)(F)F` the value was “inactive”; for `N#CCCOCCC#N`, “inactive”.
To `COCCC(=O)OC` belongs “inactive”.
Take `CCCCC(CC)COC(=O)c1ccc(N(C)C)cc1` (stereo not given): the result was inactive.
On to `Brc1ccccn1`, for which the call was inactive.
To `Cc1ccc([N+](=O)[O-])c(C)c1` belongs “inactive”; to `Brc1nc2ccccc2s1`, “inactive”.
For the molecule `CCN(CC)c1ccc(C=O)cc1`, the call was inactive.
To `NC(=O)C(F)(F)C(F)(F)C(F)(F)F` belongs “inactive”.
To `O=C(O)C(F)(F)C(F)(F)C(F)(F)OC(F)(C(F)(F)F)C(F)(F)F` belongs “inactive”.
With `NC(O)(C(F)(F)F)C(F)(F)F`, the call was inactive.
To `CC(C)OC(=O)COc1ccc(Cl)cc1Cl` belongs “inactive”; to `CNS(=O)(=O)C(F)(F)C(F)(F)C(F)(F)C(F)(F)C(F)(F)C(F)(F)C(F)(F)C(F)(F)F`, “inactive”; to `CC1=CCC2C(=O)OC(=O)C2C1` (stereo not given), “inactive”.
For `Cc1cnccn1` the value was “inactive”.
